Inconclusive results are not listed. The source made the active and inactive calls. Unless noted, the call rests on the fitted dose curve.
Legend:
[1] = qHTS to identify inhibitors of the type 1 interferon - major histocompatibility complex class I in skeletal muscle: primary screen against the NCATS Pharmaceutical Collection (AID 1347407; active means well fitted curve in the direction sought with a large enough effect; an effect the other way counts as inactive or inconclusive;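 further: luminescence of HiBiT knocked into endogenous HLA-B as interferon-induced MHC class I level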)
How it was run: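 Compounds […] were added to CRISPR-engineered HLA-B-HiBiT C25cl48 human myoblasts with 4.0 ng/ml IFN-beta. After 24 hrs at 37 C, cells were lysed and HiBiT luminescence measured.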

[2] = target: Protein phosphatase 1D (Homo sapiens) (UniProt O15297); experiment: RapidFire Mass Spectrometry qHTS Assay for Modulators of WT P53-Induced Phosphatase 1 (WIP1) (AID 1347424; active means well fitted curve in the direction sought with a large enough effect; an effect the other way counts as inactive or inconclusive;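 further: amount of dephosphorylated VEPPL-S-QETFS peptide product formed by WIP1; series mostly up to about 63 µM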)
How it was run: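 RapidFire mass spectrometry measured dephosphorylated peptide after 5 min room-temperature reaction of 2 uM VEPPL-pS-QETFS with 10 nM WIP1 (50 mM Tris-HCl pH 7.5, 30 mM MgCl2, 0.1 mM EGTA, BSA), following 1 hr compound preincubation; 1 uM isotope-labelled product standard.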

[3] = target: Protein phosphatase 1D (Homo sapiens) (UniProt O15297); experiment: Rhodamine-PBP qHTS Assay for Modulators of WT P53-Induced Phosphatase 1 (WIP1) (AID 1347425; active means well fitted curve in the direction sought with a large enough effect; an effect the other way counts as inactive or inconclusive)
How it was run: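 5 nM WIP1 + 10 uM Rh-PBP, 50 mM Tris pH 7.5, 30 mM MgCl2, 1 mM TCEP, 0.1 mM EGTA, BSA; cpds pinned, 1 hr RT; + 10 uM phosphopeptide; fluorescence 1-min reads x 11 min; delta = f1 - f0.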

[4] = Primary qHTS for inhibitors of SARS-S pseudo-typed particle cell entry (AID 1479145); further: nearly all actives have a fitted effect of over 45% in size
[5] = Primary qHTS for Huh7 cytotoxicity: counterscreen for inhibitors of MERS-S pseudotyped particle cell entry (AID 1479147)
[6] = Primary qHTS for inhibitors of MERS-S pseudo-typed particle cell entry (AID 1479149); further: nearly all actives have a fitted effect of over 60% in size
[7] = Primary qHTS for Vero E6 cytotoxicity: counterscreen for inhibitors of SARS-S pseudo-typed particle cell entry (AID 1479150)

Measured: Potency

Sequence of Protein phosphatase 1D (Homo sapiens) (O15297 whole entry, looked up): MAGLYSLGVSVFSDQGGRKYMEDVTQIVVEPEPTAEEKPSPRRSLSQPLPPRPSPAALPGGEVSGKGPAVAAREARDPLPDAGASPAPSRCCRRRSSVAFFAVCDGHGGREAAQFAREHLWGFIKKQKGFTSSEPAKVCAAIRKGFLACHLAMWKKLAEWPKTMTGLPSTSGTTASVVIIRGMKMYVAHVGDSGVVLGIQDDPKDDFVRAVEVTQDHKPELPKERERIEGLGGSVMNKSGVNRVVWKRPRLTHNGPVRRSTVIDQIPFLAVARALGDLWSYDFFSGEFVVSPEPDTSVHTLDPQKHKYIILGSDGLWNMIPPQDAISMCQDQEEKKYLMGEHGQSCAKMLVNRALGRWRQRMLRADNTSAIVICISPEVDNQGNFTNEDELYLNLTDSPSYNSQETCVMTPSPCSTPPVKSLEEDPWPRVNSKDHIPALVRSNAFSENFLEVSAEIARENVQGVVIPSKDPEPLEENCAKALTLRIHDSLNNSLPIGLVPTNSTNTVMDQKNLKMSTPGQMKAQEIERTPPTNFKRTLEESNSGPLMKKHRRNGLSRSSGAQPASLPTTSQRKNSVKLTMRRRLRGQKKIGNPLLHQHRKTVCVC

CC1COC2(c3ccccc3Cl)c3cc(Cl)ccc3NC(=O)CN12 (stereo not drawn)
inactive: all assays above

Nc1ccccc1C(=O)OCC(O)CO (stereo not drawn)
inactive: all assays above

CN(C)C(=O)Oc1cc(OC(=O)N(C)C)cc(C(O)CNC(C)(C)C)c1 (stereo not drawn)
inactive: all assays above

COc1ccc2c3c1O[C@H]1[C@@H](O)C=C[C@H]4[C@@H](C2)N(C)CC[C@@]341
inactive: [2] | [3]
